# Most compounds without a hit are left out; they make up all but 3.9% or so of the library.
# Wnt bcat act: activators of Wnt/beta-catenin signaling. Wnt/beta-catenin reporter cell assay, activator, plate reader. activation, % at 9.35 µM. 300,000 tested, 1.2% active; in the data active = activation above about 30%, passing the limit was not always enough; inconclusive = no clear call, values can overlap the other calls
# esBAF inh: blocks esBAF chromatin remodeling in mouse ES cells. AID 602393. Bmi1-luciferase knock-in reporter, 24 h; 100% = twice the neutral-well signal. 350,000 tested, 2% active. reporter increase, % at 12.5 µM; in the data active = activation above about 40%; inconclusive = no clear call, values can overlap the other calls;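 also: a rise in the Bmi1 reporter signal indicates esBAF inhibition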
# MITF act: MITF TRPM1 promoter activation in melanoma cells; AID 588334; SK-MEL-5 TRPM1-promoter luciferase, 24 h; % of positive control, neutral wells = 0; activation, % at 12.5 µM; 300,000 tested, 0.75% active;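 active = mean activation of at least 80% with every replicate also reaching 80%; inconclusive = mean reaches 80% but some replicate falls short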
# HSF-1 act: increases HSF-1 driven luciferase reporter signal. NIH3T3-HGL HSF-1 luciferase reporter, MG132, 8 h; 100% = twice DMSO control signal. activation, % at 9 µM. 300,000 tested, 1.7% active;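 active = mean replicate activation of at least 50% with a set share of replicates each reaching 50%; inconclusive = only one of those two conditions met; inactive = mean below 50% and too few replicates reaching it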
# HSF1 inh: HSF1 inhibition; NIH3T3-HGL HSE-luciferase, MG132-induced, luminescence 8 h; hits give low values; activity change, negative = inhibition, % at 7.5 µM (by protocol); 300,000 tested, 0.77% active; AID 2098;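 active = more than half of replicate wells show activity change below -50%, luminescence cut by over half; inconclusive = some wells, but at most half, below -50%; inactive = no replicate well below -50%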;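 also: luciferase reports HSF-1 transcriptional activity via heat shock element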
# Numbers stand for hits; i = inactive; ? = inconclusive; nt = not tested or not shown.
SMILES,Wnt bcat act,esBAF inh,MITF act,HSF-1 act,HSF1 inh
COc1ccccc1OCc1cc(C(=O)N2CCN(C)C(c3ccccc3)C2)no1 (centres undefined),41,nt,i,i,i
CCOC(=O)c1sc(NC(=O)c2ccc3ncsc3c2)nc1C,i,51,nt,i,i
Clc1ccccc1N/N=C/c1ccc2c(c1)OCO2,nt,78,i,i,i
CCCn1cnc2c(SCCc3ccccc3)nc(N)nc21,i,61.3,i,nt,nt
Cc1ccc(C)c(OCc2cc(C(=O)N3CCN(C(=O)c4ccco4)CC3)no2)c1,i,80,i,i,i
C[C@@H]1CN([C@@H](C)CO)C(=O)c2cc(NC(=O)Nc3ccccc3)ccc2O[C@@H]1CN(C)CC1CCCCC1,nt,i,nt,nt,nt
C[C@H]1CN([C@@H](C)CO)C(=O)c2cccc(NC(=O)Nc3ccc(F)cc3)c2O[C@H]1CN(C)Cc1ccc(-c2ccccc2)cc1,nt,i,nt,nt,nt
Cc1cccc(C(=O)OCC(=O)N2CCCCCC2)c1C,34.3,63.5,i,nt,nt
O=C1c2ccccc2C(=O)N1N=Cc1ccc2c(c1)OCO2,52,nt,nt,nt,nt
COc1ccc(CC(=O)Nc2ccc(-c3csc(C)n3)cc2)cc1,nt,i,i,i,i
COc1ccc(NC(=O)N(C)C[C@H]2OCCCC[C@@H](C)Oc3ccc(NS(=O)(=O)c4cn(C)cn4)cc3C(=O)N([C@H](C)CO)C[C@@H]2C)cc1,nt,i,nt,nt,nt
C[C@H]1CN([C@@H](C)CO)C(=O)c2cccc(NS(C)(=O)=O)c2O[C@H]1CN(C)Cc1ccc(C(F)(F)F)cc1,nt,i,nt,nt,nt
Cc1sc(NC(=O)c2cccs2)c(C(N)=O)c1C,i,88,i,i,i
Cc1cc2n(n1)SC(Nc1cccc3ccccc13)N2 (centres undefined),47,50,i,?,i
Cc1cccc2cc(/C=N/NC(=O)c3ccncc3)c(Cl)nc12,i,nt,nt,i,i
COc1cccc(-c2ccc3n(c2=O)C[C@@H]2[C@@H](CO)[C@H](C(=O)N(C)C)N(C(=O)C4CCC4)[C@H]32)c1,nt,i,nt,nt,nt
Nc1ccccc1-c1nc2ccccc2[nH]c1=O,i,53,i,i,i
Oc1c(Br)cc(Br)cc1C=Nc1cccc2ncccc12,i,i,nt,62.0,i
COC(=O)/C=C/c1ccc2c(c1)OCO2,i,i,i,i,i
COc1ccc(N=Nc2cc(C)ccc2O)cc1,54,nt,i,59,i
Cc1csc(NC(=O)Cc2ccc(F)cc2)n1,i,64,i,i,i
COc1ccc(S(=O)(=O)Nc2ccc3c(c2)C(=O)N([C@@H](C)CO)C[C@H](C)[C@H](CN(C)C(=O)Nc2ccccc2)OCCCC[C@H](C)O3)cc1,nt,i,nt,nt,nt
N/C(=N\C(=S)Nc1ccccc1)c1ccccc1,42,82,?,i,i
C=C(C(=O)c1ccccc1)C(CC(=O)c1ccccc1)c1ccccc1 (centres undefined),i,nt,i,144.3,i
Cc1ccnc(NC(=O)C2CC(=O)N(c3ccc4c(c3)OCCO4)C2)c1 (centres undefined),46.1,i,99.1,i,i
SMILES,Wnt bcat act,esBAF inh,MITF act,HSF-1 act,HSF1 inh
Cn1c(C(=O)NCc2ccccn2)cc2c(=O)n3ccccc3nc21,nt,54,?,i,i
Cc1noc(C)c1S(=O)(=O)Nc1ccc2c(c1)CC(=O)N([C@@H](C)CO)C[C@H](C)[C@@H](CN(C)S(=O)(=O)c1ccc(F)cc1)O2,nt,i,nt,nt,nt
O=C(/C=C/c1c(F)cccc1Cl)Nc1nc2ccccc2[nH]1,37.2,nt,?,62.5,i
COc1ccc(-c2cc(=O)c3cc(OC)ccc3[nH]2)cc1,nt,i,i,i,i
Cc1cccc(OCC(=O)O/N=C(\N)c2ccccn2)c1,i,i,98.6,i,i
COCCCNC(=O)CC(NS(=O)(=O)c1ccc(C)cc1)c1ccc(OC)cc1 (centres undefined),i,i,i,i,-77
N/C(=N\OC(=O)COc1ccccc1)c1ccncc1,i,nt,i,i,i
C[C@@H]1CCCCO[C@@H](CN(C)C(=O)Nc2ccc(F)cc2)[C@H](C)CN([C@@H](C)CO)C(=O)c2cc(NC(=O)Nc3ccc(C(F)(F)F)cc3)ccc2O1,nt,i,nt,nt,nt
COc1ccc(C2=CC(=O)N(Nc3ccccc3)C2=O)cc1,nt,nt,nt,72,i
O=C(Nc1sc2c(c1C(=O)NCc1ccco1)CCCC2)c1ccc2c(c1)OCO2,i,46,100,i,i
COc1ccc(CN(C)C[C@@H]2OCCCC[C@@H](C)Oc3ccc(NC(=O)Nc4ccc5c(c4)OCO5)cc3C(=O)N([C@@H](C)CO)C[C@H]2C)cc1,nt,i,nt,nt,nt
COc1cccc2c1C(=O)c1c(O)c3c(c(O)c1C2=O)C[C@@](O)(C(=O)CO)C[C@@H]3O[C@H]1C[C@H](N)[C@@H](O)[C@H](C)O1,nt,i,i,i,-75
O=C(Nc1cccc(S(=O)(=O)N2CCOCC2)c1)c1ccccn1,i,nt,i,i,-70.5
O=C(Cn1ncc(Cl)c(Cl)c1=O)Nc1ccc2c(c1)OCO2,i,i,i,nt,nt
C[C@@H]1CN([C@H](C)CO)S(=O)(=O)c2ccc(C3=CCCC3)cc2O[C@@H]1CN(C)C,nt,i,nt,nt,nt
Cc1ccc2nc(-c3ccc(NC(=O)C(C)N4C(=O)c5ccccc5C4=O)cc3)sc2c1 (centres undefined),nt,nt,i,i,i
Cc1ccc(C(=O)N=c2sccn2C)cc1S(=O)(=O)N1CCOCC1,i,63,99,i,i
C[C@H](CO)N1C[C@H](C)[C@H](CN(C)S(=O)(=O)c2ccc(Cl)cc2)Oc2ccc(N(C)C)cc2CC1=O,nt,i,nt,nt,nt
O=C(Nc1ccc(Cl)cc1)C1=Cc2cc(Cl)ccc2OC1,nt,nt,i,i,i
C[C@@H]1CN([C@@H](C)CO)C(=O)c2cccc(NC(=O)c3nc4ccccc4s3)c2O[C@H]1CN(C)S(=O)(=O)c1cn(C)cn1,nt,i,nt,nt,nt
CCN(CC)S(=O)(=O)c1ccc2c(c1)c(=O)c(C(=O)NCc1ccco1)cn2C,i,nt,i,i,-90.4
CS(=O)(=O)N(Cc1ccc(Cl)cc1)c1ccc(C(=O)NCCC2=CCCCC2)cc1,nt,i,i,i,i
CC[N+](CC)(CC)CC(=O)Nc1ccc(SC(F)F)cc1,i,i,i,i,i
CCn1c(CC(C)C)n[nH]c1=S,i,i,nt,59,i
C[C@@H]1CN([C@@H](C)CO)C(=O)Cc2cc(NC(=O)Nc3ccc4c(c3)OCO4)ccc2O[C@@H]1CN(C)S(C)(=O)=O,nt,i,nt,nt,nt
SMILES,Wnt bcat act,esBAF inh,MITF act,HSF-1 act,HSF1 inh
COc1ccccc1NC(=O)c1ccccc1NC(=O)c1ccccn1,i,i,i,nt,nt
CCNC(=O)Nc1ccc2c(c1)C(=O)N(C)[C@@H]1CC[C@@H](CC(=O)Nc3ccccc3)O[C@@H]1CO2,nt,i,nt,nt,nt
C/C=C/c1cnc2c(c1)C(=O)N([C@@H](C)CO)C[C@H](C)[C@H](CN(C)C(=O)C1CCCCC1)O2,nt,i,nt,nt,nt
Cc1ccccc1/C(N)=N/OC(=O)/C=C/c1ccccc1,77.1,i,i,i,i
Cc1cc(/C=N/NC(=O)c2cccs2)c(C)n1-c1ccccc1,i,i,i,i,-69
Cc1cc(C(=O)Nc2sc3c(c2C#N)CCC(C)C3)cs1 (centres undefined),i,51.6,i,74.4,i
C[C@H]1CN([C@@H](C)CO)C(=O)Cc2cc(NC(=O)NC3CCCCC3)ccc2O[C@H]1CN(C)S(=O)(=O)c1ccc(Cl)cc1,nt,i,nt,nt,nt
CCCN1C[C@H](C)[C@H](OC)CN(C)C(=O)c2cc(NC(=O)Nc3cccc(OC)c3)ccc2OC[C@@H]1C,nt,i,nt,nt,nt
CC(C)(C)[C@@H]1C=C(C(=O)O)O[C@H](OCCCCO)C1,i,i,i,i,i
